Assay results reported in PubChem BioAssay (NCATS).
“And” between values parts separate entries of the source, which are not always exact repeats. Equal entries are not always repeated. Inconclusive results are not listed. The source made the active and inactive calls. Calls come from the whole dose curve; as a rule, active = well fitted activation curve with a large enough effect; inconclusive = small, poorly fitted or top-dose-only effect; inactive = no such curve, though single readings can be large or run the other way.
Potency is the fitted concentration of half-maximal effect.

What follows are compounds tested against Cellular tumor antigen p53 (Homo sapiens) (UniProt P04637) (assay: Primary qHTS for small molecule compounds that upregulate eGFP-tagged delta133p53alpha (in N-terminal) cells. (AID 2060322; note: nearly all actives have a fitted effect of over 75% in size;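 for activation: cells pre-induced with doxycycline then dosed without doxycycline; series mostly up to about 56 µM; 0% = DMSO vehicle and 100% = reference activator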)). Settings: NCI-H358 eGFP-delta133p53alpha fluorescence, 24 h; activation: active compounds read high.
Cellular tumor antigen p53 (Homo sapiens), sequence (P04637 whole entry, looked up): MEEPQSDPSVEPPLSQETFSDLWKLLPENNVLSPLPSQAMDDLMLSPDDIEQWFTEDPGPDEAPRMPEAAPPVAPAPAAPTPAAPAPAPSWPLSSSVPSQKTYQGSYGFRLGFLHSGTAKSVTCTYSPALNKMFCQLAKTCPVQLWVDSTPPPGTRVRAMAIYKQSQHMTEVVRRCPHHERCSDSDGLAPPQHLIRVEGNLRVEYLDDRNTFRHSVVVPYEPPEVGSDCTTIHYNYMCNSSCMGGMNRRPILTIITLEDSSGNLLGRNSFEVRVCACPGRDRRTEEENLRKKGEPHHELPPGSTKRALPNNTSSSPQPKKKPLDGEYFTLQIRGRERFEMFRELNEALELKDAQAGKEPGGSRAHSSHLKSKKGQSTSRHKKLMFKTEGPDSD
Excerpt: Assay Development and Screening Technology
National Center for Advancing Translational Sciences (NCATS),
National Institute of Health (NIH), Rockville, Maryland
Cellular senescence (CS) is one of the hallmarks of aging and age-related diseases. Senescent cells are characterized by an irreversible growth arrest, an increase in senescence-associated beta-galactosidase (SA-beta-gal) activity and p16INK4a expression, an activation of the DNA damage response pathways, and the emergence of a senescence-associated secretory phenotype (SASP).
Delta133p53alpha, a human/primate-specific p53 protein isoform, delays or inhibits the induction of CS and SASP in various types of human cells, including progeria-derived fibroblasts, primary normal astrocytes, and CD8+ T lymphocytes. Induction of delta133p53alpha with small molecule compounds may provide therapeutic opportunities for inhibition of senescence/SASP-associated pathologies in progeria syndromes, astrocyte-mediated neuroprotection in neurodegenerative diseases, and possibly prevention and treatment of a wider range of senescence- and aging-associated diseases.
Here we report the development and validation of a cell-based quantitative high throughput screening (qHTS) assay in 1,536-well format. This qHTS assay uses the NCI-H358 cell line with doxycycline-inducible expression of enhanced green fluorescent protein (eGFP)-tagged delta133p53alpha, which allows efficient and highly quantitative measurement of the protein levels.
PROTOCOL TABLE (as described by Inglese J, Shamu CE and Guy RK. 2007)
SEQUENCE No. (e.g., 1, 2, 3, etc.); […] (e.g., Cells, Incubation, Reagent, etc.); VALUE; DESCRIPTION.
1; Cells; 4uL; 800 doxycycline treated cells / well in doxycycline-free media, 1536-well black, clear-bottom low base Aurora microplates.
2; Compounds; 23 nL; Kalypsis pin tool (Wako) equipped with 1536-well pin heads, 5-azacytidine positive control.
3; Incubation; 24 hr; 37C, 5% CO2; 95% relative humidity.
4; Aspiration; 1x; BioTek EL406 washer dispenser (Agilent).
5; Fixing; 3.5% paraformaldehyde, BioTek EL406 washer dispenser (Agilent).
6; Washing; 1x PBS; BioTek EL406 washer dispenser (Agilent).
7; Nuclei staining; 1:1000 dilution of Hoechst 33342 (Thermofisher), BioTek EL406 washer dispenser (Agilent).
8; Incubation; 20 min; in the dark at room temperature.
9; Washing; 2x, 1x PBS (ThermoFisher), BioTek EL406 washer dispenser (Agilent).
10; Reagent; 10 uL; 1x PBS per well, sealed with clear adhesive tape.
NOTES (numbers refer to sequence numbers above).
1. NCI-H358 cells expressing eGFP-tagged delta133p53alpha were grown in T75 culture flasks and treated with doxycycline for 24h, at 10 ng/ml for eGFP-D133p53a cells (N-terminal cell) and 100 ng/ml for D133p53a-eGFP cells (C-terminal cells). Cells were trypsinized, counted using a Counted 3 Automated Cell Counter (Thermo Fisher), and diluted to a concentration of 200,000 cells/ml. A Multidrop Combi Reagent Dispenser (ThermoFisher) was used to dispense 800 cells/well in […] of doxycycline-free media, into 1536-well black/clear bottom low base plates (AuroraMicroplates).
2. After plating cells, 23 nl of compound library, DMSO vehicle control or positive control (5-azacytidine) were transferred by Pin Tool (Wako). The plate map layout was the same for each plate: (column 1) non-doxycycline treated cells + DMSO vehicle control; (column 2) doxycycline treated cells + DMSO vehicle control baseline; (column 3) doxycycline treated cells + positive control 57.5 uM final concentration 5-azacytidine; (column 4) doxycycline treated cells + serial dilution of 5-azacytidine, 16-point 1:2 titration spanning 1.8 nM to […] final concentration; (columns 5-48) doxycycline treated cells + titration of library compounds.
3. Cells were incubated at 37 °C, 5 % CO2, 95% RH with breathable metal lid for 24h.
4-10. […] After two washes, 10 ul of 1X PBS (Thermo Fisher) was dispensed to each well. Clear adhesive plate seals (VWR) were applied and plates stored at 4 °C.
11. […]
With C/C(=C/CCC(CO)C1CCC2(C)C3CCC4C(C)(C)C(OC5OC(CO)C(O)C(O)C5O)CC(O)C45CC35CCC12C)COC1OC(CO)C(O)C(O)C1O (stereo not given) the activation was -10.7% (inactive). COc1ccc(/C=C/C(=O)O[C@@H]2[C@@H](O)[C@@H](O)[C@H](O[C@H]3[C@@H]4C=CO[C@@H](O[C@@H]5O[C@H](CO)[C@@H](O)[C@H](O)[C@H]5O)[C@@H]4[C@@]4(CO)O[C@@H]34)O[C@H]2C)cc1 was tested, and the activation was -16% (inactive). In the case of CC1(C=O)CCCC2(C)C1CCC13CC(CO)C(CCC12)C3 (stereo not given), the activation is reported as -9.92% (inactive). COc1c2c(c(C)c3c1C(=O)OC3)OC1(C)CC(O)C34OC(OC)(CC(OC(C)=O)C3(C)C1C2)OC4(C)C (stereo not given) was tested, and the activation was -5.36% (inactive). With COc1cc2nc(N3CCN(C(=O)COc4c(OC)cccc4C(C)C)CC3)nc(N)c2cc1OC the activation was -11% (inactive). In the case of Cc1oc(=O)oc1COC(=O)[C@@H]1N2C(=O)[C@@H](NC(=O)[C@H](N)c3ccccc3)[C@H]2SC1(C)C, the activation is reported as -5.08% (inactive). With CN1[C@@H]2CC[C@H]1CC(OC(=O)c1c[nH]c3ccccc13)C2 (stereo not given in full) the activation was -6.21% (inactive) and -7.16% (inactive). With C[C@@H](Nc1cc(NS(=O)(=O)N2CCC2)nc(SCc2cccc(F)c2F)n1)[C@@H](O)CO the activation was -20.5% (inactive). For COc1cc(C(=S)N2CCOCC2)cc(OC)c1OC, the activation was -16.4% (inactive). COc1ccc(/C=C/C(=O)O[C@@H]2[C@@H](OC(C)=O)[C@@H](OC(C)=O)[C@H](O[C@H]3[C@@H]4C=CO[C@@H](O[C@@H]5O[C@H](CO)[C@@H](O)[C@H](O)[C@H]5O)[C@@H]4[C@@]4(CO)O[C@@H]34)O[C@H]2C)cc1 was tested, and the activation was 5.34% (inactive). With C=C1CC23CC1CCC2C12OC(=O)C(C)(C(O)C(O)C1O)C2C3C(=O)O (stereo not given) the activation was 2.68% (inactive). CC(=O)N1CCN(c2ccc(OCc3nn(C)c(C)c3-c3cccc4c(CCCOc5cccc6ccccc56)c(C(=O)O)n(Cc5cccnc5)c34)cc2)CC1 was tested, and the activation was 22.3% (inactive). O=C(O)C1CN(CCCP(=O)(O)O)CCN1 (stereo not given) was tested, and the activation was -32.5% (inactive). Cc1c(C(C)C)c(=O)n(-c2ccccc2)n1C was tested, and the activation was -13.4% (inactive). In the case of CC(C)C[C@@H](N)C(=O)O, the activation is reported as -14.2% (inactive). CC(C)(O)C(O)C(=O)OCc1ccc(O[C@@H]2O[C@H](CO)[C@@H](O)[C@H](O)[C@H]2O)cc1 (stereo not given in full) was tested, and the activation was 8.4% (inactive). With CNCCCN1c2ccccc2CCc2ccccc21 the activation was 14.2% (inactive) and -26.6% (inactive). For COC(=O)C1=CO[C@@H](O[C@@H]2O[C@H](CO)[C@@H](O)[C@H](O)[C@H]2O)[C@@H]2[C@@H](CO)[C@@H](O)C(O)[C@H]12 (stereo not given in full), the activation was -1.79% (inactive). CN(C)C(=O)C(=O)c1cn(C)c2cc(Cl)c(C(=O)N3CCC(Cc4ccc(F)cc4)CC3)cc12 was tested, and the activation was -10.7% (inactive). For CC(C)CC(=O)O[C@@H]1O[C@H](CO)[C@@H](O[C@H]2O[C@H](C)[C@@H](N[C@H]3C=C(CO)[C@@H](O[C@H]4O[C@H](CO)[C@@H](O[C@H]5O[C@H](CO)[C@@H](O[C@H]6O[C@H](CO)[C@@H](O)[C@H](O)[C@H]6O)[C@H](O)[C@H]5O)[C@H](O)[C@H]4O)[C@H](O)[C@H]3O)[C@H](O)[C@H]2O)[C@H](O)[C@H]1O, the activation was -13.7% (inactive). COc1ccccc1N1CCN(CCCNc2cc(=O)n(C)c(=O)n2C)CC1 was tested, and the activation was 16.7% (inactive) and -11.6% (inactive) and 14.7% (inactive). In the case of CN1N=C(C(N)=O)CCC1=O, the activation is reported as -6.21% (inactive). With Fc1cccc(CN(C2=NCCN2)c2c(Cl)cccc2Cl)c1 the activation was -15% (inactive). O=C(O[C@H]1[C@@H]2C=CO[C@@H](O[C@@H]3O[C@H](CO)[C@@H](O)[C@H](O)[C@H]3O)[C@@H]2[C@@]2(CO)O[C@@H]12)c1ccc(O)cc1 was tested, and the activation was 4.58% (inactive). For C[C@@H]1CC[C@]2(C)C3(C)CC[C@@]2(OC3=O)[C@@]12C[C@H](c1ccoc1)OC2=O, the activation was 26.7% (inactive). CC(C)c1cc(-c2ccc(F)c3ccccc23)nc(N)n1 was tested, and the activation was -13.4% (inactive). CC(C)Oc1ccc(-c2cnc3c(-c4ccnc5ccccc45)cnn3c2)cc1 was tested, and the activation was -6.21% (inactive). In the case of Cc1cnn(C)c1C(=O)Nc1cc(Nc2ccc3c(C=Cc4ccccn4)n[nH]c3c2)ccc1F, the activation is reported as 18.7% (inactive). For CCN(c1nc(N)c(C(=O)N=C(N)N)nc1Cl)C(C)C, the activation was -41.7% (inactive). C[C@@H]1O[C@@H](O[C@H]2[C@H](OC(=O)[C@]34CCC(C)(C)C[C@H]3C3=CCC5[C@@]6(C)C[C@H](O)[C@H](O[C@@H]7O[C@H](CO[C@@H]8OC[C@H](O)[C@H](O)[C@H]8O)[C@@H](O)[C@H](O)[C@H]7O)C(C)(C)C6CC[C@@]5(C)[C@]3(C)C[C@H]4O)OC[C@@H](O)[C@@H]2O)[C@H](O)[C@H](O[C@@H]2OC[C@](O)(CO)[C@H]2O)[C@H]1O[C@@H]1OC[C@H](O)[C@H](O[C@@H]2OC[C@@H](O)[C@H](O)[C@H]2O)[C@H]1O (stereo not given in full) was tested, and the activation was 8.93% (inactive). NCCc1cnc[nH]1 was tested, and the activation was -5.21% (inactive) and -25.1% (inactive) and -31.8% (inactive). With CCCSc1nc(NC2CC2c2ccc(F)c(F)c2)c2nnn(C3CC(OCCO)C(O)C3O)c2n1 (stereo not given) the activation was 16.7% (inactive). In the case of O=C(/C=C/c1ccc(O)c(O)c1)OCCc1ccccc1, the activation is reported as -0.816% (inactive). With Nc1ncnc2c1c(-c1ccc(Oc3ccccc3)cc1)nn2[C@@H]1CCCNC1 the activation was 20% (inactive). In the case of Cn1cc(S(=O)(=O)c2ccc(Cl)cc2)c2cccc(N3CCNCC3)c21, the activation is reported as 3.34% (inactive). CSc1ccc(C(=O)c2[nH]c(=O)[nH]c2C)cc1 was tested, and the activation was -17.5% (inactive) and -26.2% (inactive). CN1CC(=O)N/C1=N/C(=O)Nc1cccc(Cl)c1 was tested, and the activation was 5.86% (inactive). With O=C(CCl)Nc1cccc(NC2=NS(=O)(=O)c3ccccc32)c1 the Potency was 26.9 µM (active). With O=C(NC1CCOCC1)c1ccc(-c2cc(-c3cn[nH]c3-c3ccccn3)ccn2)cc1 the activation was 37.2% (inactive) and 4.46% (inactive). CC1(C)CCC(C)(C)c2cc([C@@H](O)C(=O)Nc3ccc(C(=O)O)cc3F)ccc21 was tested, and the activation was -4.77% (inactive).
